Values joined by “and” are separate entries in the source; they are usually repeats but may differ in a detail not shown here. Identical values can stand only once. Records with an inconclusive call do not appear. Some compounds were tested as several samples or in several runs, with calls that do not always agree. Active and inactive are the calls of the source. Unless noted, calls come from the whole dose curve; as a rule, active = well fitted curve in the direction sought with a large enough effect in the repeat runs; inconclusive = weak or mixed curves; inactive = no such curve, though single readings can be large; an effect the other way counts as inactive or inconclusive.

Test [1] is described as follows: A CellTox Green Cytotoxicity Assay to monitor cytotoxicity in HepG2 cells - 8 hour (AID 1224890). Note: nearly all actives have a fitted effect of over 45% in size. The gist of the method: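 Cytotoxicity was tracked as dead-cell DNA fluorescence in HepG2 cells treated with test compounds at 37 C; each time-point value comes from one kinetic series spanning 0, 8, 16, 24, 32 and 40 h.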
Test [2] can be described thus: qHTS assay to identify small molecule antagonists of the estrogen receptor alpha (ER-alpha) signaling pathway using the BG1 cell line in the presence of 0.1 nM 17-beta-estradiol - cell viability counter screen (AID 1259241). Note: nearly all actives have a fitted effect of over 40% in size. Note: potency is the fitted concentration of half-maximal effect. The gist of the method: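 VM7Luc4E2 cells (endogenous ER-alpha, 4×ERE-luciferase), hormone-starved 5 days in charcoal-stripped FBS, were treated with compounds plus 0.1 nM 17beta-estradiol for 22 hr at 37C; viability read in same wells as CellTiter-Fluor live-cell protease fluorescence.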
A general note: In qHTS, concentration-response curves come from the screen itself.

A short description of test [3]: qHTS assay to identify small molecule antagonists of the androgen receptor (AR) signaling pathway using the MDA cell line in the presence of 0.5 nM R1881 - cell viability counter screen (AID 1259242). Note: nearly all actives have a fitted effect of over 45% in size. In outline: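 Cells seeded at 3,000/well and allowed 5 hr at 37C, 0% CO2 before compound transfer and R1881 (0.5 nM final) addition; 16 hr later, live-cell protease fluorescence indicated cytotoxicity.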

Test [4] has as its target Estrogen receptor (Homo sapiens) (UniProt P03372). The test is described as follows: qHTS assay to identify small molecule antagonists of the estrogen receptor alpha (ER-alpha) signaling pathway using the BG1 cell line in the presence of 0.1 nM 17-beta-estradiol (AID 1259244). Note: nearly all actives have a fitted effect of over 50% in size. The gist of the method: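 Luciferase signal from VM7Luc4E2 ERE-reporter cells, co-dosed with test compound and 0.1 nM final 17beta-estradiol for 22 h, read with ONE-Glo.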

A short description of test [5]: qHTS assay to identify small molecule phospholipidosis (PLD) inducers (AID 1259344; active = well fitted curve in the direction sought with a large enough effect; an effect the other way counts as inactive or inconclusive). In outline:
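Read-out is LipidTOX Red fluorescence (ex 595/em 615) imaged in HepG2 cells after 24 h compound exposure at 37 C, with Hoechst nuclear counterstain (ex 352/em 461) allowing per-cell normalisation.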

The nature of test [6]: qHTS assay to identify small molecule HDAC inhibitors (AID 1259364).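 Note: wild-type HCT-116 cells with endogenous class I/II HDAC activity; top concentration of the series differs between compounds; nearly all actives have a fitted effect of over 45% in size.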 In outline: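 HCT-116 wt cells, 1,500/well, overnight attach. Compounds (DMSO) 2 h, 37 °C. HDAC-Glo I/II, 30 min RT. Luminescence.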
The nature of test [7]: qHTS assay to identify small molecule HDAC inhibitors - cell viability counter screen (AID 1259365). Note: series mostly up to about 92 µM; nearly all actives have a fitted effect of over 50% in size. The gist of the method: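 Wild-type HCT-116 cells were seeded at 1,500 per well, incubated overnight at 37 C, then exposed to compounds in DMSO for 2hr. Viability was read by CellTiter-Glo luminescence after 30min at room temperature.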
Test [8] is described as follows: qHTS assay to identify small molecule agonists of the sonic hedgehog signaling (Shh) pathway - cell viability counter screen (AID 1259366). Note: nearly all actives have a fitted effect of over 50% in size. Note: potency is the fitted concentration of half-maximal effect. The gist of the method:
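NIH/3T3-derived 3T3 Gli1-Luc cells (stable Gli1-responsive firefly luciferase reporter) were seeded, rested 4 hr at 37 C/5% CO2, then exposed to compounds in DMSO for 24 hr; viability was read by CellTiter-Fluor fluorescence in the same wells.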

A short description of test [9]: qHTS assay to identify small molecule antagonists of the sonic hedgehog signaling (Shh) pathway - cell viability counter screen (AID 1259367). Note: nearly all actives have a fitted effect of over 55% in size. Note: potency is the fitted concentration of half-maximal effect. In outline: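 Fluorescence read-out (CellTiter-Fluor, 1 hr at 37C) taken after 23 hr compound treatment of 3T3 Gli1-Luc cells stimulated with conditioned medium. Cells were seeded at 2,000 per well and pre-incubated 4 hr.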

A short description of test [10]: qHTS assay to identify small molecule agonists of the sonic hedgehog signaling (Shh) pathway (AID 1259368; calls by dose curve; note: series mostly up to about 92 µM; nearly all actives have a fitted effect of over 15% in size). The gist of the method: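 Following a 24 hr incubation with DMSO-dissolved compounds at 37 C, 5% CO2, Gli1-Luc NIH/3T3-derived cells received luciferase reagent for 30 min at room temperature prior to luminescence measurement.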
Test [11] in a line: qHTS assay to identify small molecule antagonists of the sonic hedgehog signaling (Shh) pathway (AID 1259369; calls by dose curve; note: nearly all actives have a fitted effect of over 45% in size; note: potency is the fitted concentration of half-maximal effect). The gist of the method:
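Read-out is luminescence from a firefly luciferase gene controlled by the Gli1 response element, in 3T3Gli1-Luc cells pre-incubated 4hr then exposed to compounds and conditioned medium for 24hr.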

Test [12] in a line: qHTS assay to identify small molecule agonists of the androgen receptor (AR) signaling pathway in the presence of an antagonist - cell viability counter screen (AID 1259379). Note: nearly all actives have a fitted effect of over 25% in size. Note: potency is the fitted concentration of half-maximal effect. In outline:
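Each compound was tested at 15 concentrations on MDA-kb2 cells in the presence of 3.0uM nilutamide. Viability was measured by CellTiter-Fluor fluorescence after a 16 hr incubation at 37C in a CO2-free atmosphere.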

Test [13] can be described thus: qHTS assay to identify small molecule agonists of the estrogen receptor beta (ER-beta) signaling pathway - cell viability counter screen (AID 1259380). Note: nearly all actives have a fitted effect of over 30% in size. In outline: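 Compounds dissolved in DMSO were pin-transferred onto ER-beta-UAS-bla HEK293T cells that had settled 6 hr, and exposure ran 16 hr at 37C. Following the reporter read, CellTiter-Glo luminescence after 30 min at room temperature indicated cytotoxicity.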

Test [14] can be described thus: qHTS assay to identify small molecule antagonists of the estrogen receptor beta (ER-beta) signaling pathway - cell viability counter screen (AID 1259382). Note: series mostly up to about 92 µM; nearly all actives have a fitted effect of over 55% in size. The gist of the method: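 CellTiter-Glo ATP luminescence measured after the LiveBLAzer read in the same wells; ER-beta-UAS-bla HEK293T cells, 16 hr compound treatment with 1nM 17-beta-estradiol agonist at 37C, 5% CO2.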

Test [15] has as its target Estrogen receptor (Homo sapiens) (UniProt P03372). Nature of the test: qHTS assay to identify small molecule agonists of the estrogen receptor alpha (ER-alpha) signaling pathway in the presence of an antagonist (AID 1259383; calls by dose curve; note: top concentration of the series differs between compounds; nearly all actives have a fitted effect of over 15% in size). In outline:
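Luminescent ERE-luciferase reporter, VM7Luc4E2 cells (endogenous ER-alpha); 10.0nM ICI-182,780 final; 15-point compound titration; 22hr at 37C; ONE-Glo, 30min RT.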

Test [16] is described as follows: qHTS assay to identify small molecule agonists or antagonists of the thyroid stimulating hormone receptor (TSHR) signaling pathway - wild type cell line counter screen (AID 1259384; calls by dose curve). The gist of the method:
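Wild-type Hek293 cells, 800/well, 18 h at 37C, then compound with Ro20-1724 for 30 min RT. cAMP by HTRF (cAMP-d2/anti-cAMP cryptate), 1 h RT, fluorescence read. 15 concentrations, triplicates.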

Test [17] concerns the target Estrogen receptor beta (Homo sapiens) (UniProt Q92731). The test is described as follows: qHTS assay to identify small molecule agonists of the estrogen receptor beta (ER-beta) signaling pathway (AID 1259377; active = well fitted activation curve with a large enough effect in the signal ratio in the repeat runs, not every such curve was filed as active; the % refers to the signal ratio). In outline:
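ER-beta-UAS-bla HEK293T (GripTite) cells carrying a UAS-driven beta-lactamase reporter, in medium with 2% charcoal-stripped FBS, were exposed to compounds for 16 hr at 37C; LiveBLAzer B/G FRET substrate was then added and fluorescence read after 2 hours at room temperature.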

Test [18] has the same target. Nature of the test: qHTS assay to identify small molecule antagonists of the estrogen receptor beta (ER-beta) signaling pathway (AID 1259378; active = well fitted inhibition curve with a large enough effect in the signal ratio in the repeat runs, not every such curve was filed as active; the % refers to the signal ratio). In outline: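 ER-beta-UAS-bla HEK293T cells in 2% charcoal-stripped FBS medium treated with compound plus 1nM final 17-beta-estradiol for 16 hr at 37C. Beta-lactamase reporter read by FRET substrate fluorescence after 2 hours at room temperature.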

In test [19] the target is Androgen receptor (Homo sapiens) (UniProt P10275). Nature of the test: qHTS assay to identify small molecule antagonists of the androgen receptor (AR) signaling pathway using the MDA cell line in the presence of 0.5 nM R1881 (AID 1259243). Note: nearly all actives have a fitted effect of over 50% in size. In outline:
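Luminescence from an AR/GR-responsive MMTV-luciferase construct in MDA-kb2 breast carcinoma cells, read 30 min after ONE-Glo, following 16 hr co-treatment with compounds and 0.5 nM R1881.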

Test [20] shares this target. Nature of the test: qHTS assay to identify small molecule agonists of the androgen receptor (AR) signaling pathway in the presence of an antagonist (AID 1259381; calls by dose curve; note: nearly all actives have a fitted effect of over 15% in size). The gist of the method: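 Plated MDA-kb2 cells (3,000/well) were pre-incubated 5hr, given nilutamide (3.0uM final) or buffer, then dosed with compounds in DMSO at 15 concentrations. Luciferase activity was quantified by luminescence after 16hr at 37C.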

Sequence of Androgen receptor (Homo sapiens) (P10275 whole entry, looked up): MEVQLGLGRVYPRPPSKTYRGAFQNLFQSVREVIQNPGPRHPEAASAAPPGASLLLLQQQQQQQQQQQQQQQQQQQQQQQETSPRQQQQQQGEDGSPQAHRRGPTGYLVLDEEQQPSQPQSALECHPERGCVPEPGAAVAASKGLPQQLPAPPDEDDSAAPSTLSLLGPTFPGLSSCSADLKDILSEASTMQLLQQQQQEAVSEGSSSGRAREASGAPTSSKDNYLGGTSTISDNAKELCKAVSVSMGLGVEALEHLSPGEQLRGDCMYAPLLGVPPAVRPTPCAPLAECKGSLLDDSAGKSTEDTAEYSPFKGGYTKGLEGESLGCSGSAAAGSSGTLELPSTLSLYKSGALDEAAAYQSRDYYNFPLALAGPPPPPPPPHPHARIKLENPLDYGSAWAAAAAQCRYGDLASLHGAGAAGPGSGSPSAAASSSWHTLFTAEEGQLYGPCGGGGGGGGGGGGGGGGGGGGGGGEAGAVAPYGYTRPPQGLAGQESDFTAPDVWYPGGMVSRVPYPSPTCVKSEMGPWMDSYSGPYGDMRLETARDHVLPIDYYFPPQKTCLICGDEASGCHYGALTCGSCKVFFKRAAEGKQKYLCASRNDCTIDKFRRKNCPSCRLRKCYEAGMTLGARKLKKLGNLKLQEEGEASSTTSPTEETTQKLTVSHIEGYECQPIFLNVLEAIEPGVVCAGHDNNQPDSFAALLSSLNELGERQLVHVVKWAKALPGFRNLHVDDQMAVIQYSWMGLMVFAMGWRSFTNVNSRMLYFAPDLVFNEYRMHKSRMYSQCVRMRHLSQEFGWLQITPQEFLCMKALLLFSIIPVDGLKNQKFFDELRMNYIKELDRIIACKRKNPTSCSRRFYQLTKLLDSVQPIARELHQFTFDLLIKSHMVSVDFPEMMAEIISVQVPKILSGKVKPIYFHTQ
Sequence of Estrogen receptor beta (Homo sapiens) (Q92731 whole entry, looked up): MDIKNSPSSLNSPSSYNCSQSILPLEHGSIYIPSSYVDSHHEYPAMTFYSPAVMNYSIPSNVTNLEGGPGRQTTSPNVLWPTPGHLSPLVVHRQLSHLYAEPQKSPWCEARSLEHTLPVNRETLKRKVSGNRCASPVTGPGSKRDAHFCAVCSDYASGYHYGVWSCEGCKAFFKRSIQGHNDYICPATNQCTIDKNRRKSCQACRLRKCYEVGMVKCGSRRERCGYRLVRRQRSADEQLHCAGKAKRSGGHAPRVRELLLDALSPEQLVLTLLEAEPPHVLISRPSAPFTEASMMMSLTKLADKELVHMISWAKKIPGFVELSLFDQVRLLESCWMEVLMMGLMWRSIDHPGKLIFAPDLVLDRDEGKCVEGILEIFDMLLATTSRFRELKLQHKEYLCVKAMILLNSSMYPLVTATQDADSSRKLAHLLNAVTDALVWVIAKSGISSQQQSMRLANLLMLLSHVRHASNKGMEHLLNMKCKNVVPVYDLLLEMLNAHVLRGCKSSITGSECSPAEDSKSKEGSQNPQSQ
Sequence of Estrogen receptor (Homo sapiens) (P03372 whole entry, looked up): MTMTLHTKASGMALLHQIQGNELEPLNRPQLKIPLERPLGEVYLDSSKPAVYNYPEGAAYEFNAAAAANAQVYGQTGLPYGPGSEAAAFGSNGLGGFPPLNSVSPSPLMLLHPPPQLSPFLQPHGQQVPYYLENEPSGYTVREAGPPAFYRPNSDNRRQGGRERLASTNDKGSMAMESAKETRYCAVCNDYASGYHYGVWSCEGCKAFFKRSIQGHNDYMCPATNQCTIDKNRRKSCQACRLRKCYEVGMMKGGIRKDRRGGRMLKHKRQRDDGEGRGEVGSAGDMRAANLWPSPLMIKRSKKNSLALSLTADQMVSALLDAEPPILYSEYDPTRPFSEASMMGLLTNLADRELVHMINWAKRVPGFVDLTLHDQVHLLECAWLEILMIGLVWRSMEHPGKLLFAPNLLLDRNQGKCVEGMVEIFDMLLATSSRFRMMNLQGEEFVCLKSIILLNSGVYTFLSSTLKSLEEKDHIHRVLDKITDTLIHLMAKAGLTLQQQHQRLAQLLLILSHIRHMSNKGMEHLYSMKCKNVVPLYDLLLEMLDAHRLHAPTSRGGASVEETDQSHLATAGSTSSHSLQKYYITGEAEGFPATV

`Cc1cc(=O)[nH]c(=S)[nH]1`: the Potency entry in [1], in [2], in [3], in test [4], in test [6] and in test [8] was “inactive” throughout. The Potency result in test [9], in [11], in [12], in test [13], in test [14] and in test [15] was “inactive” each time. Moreover, the outcome in [5], in test [7], in test [10] and in test [16] was inactive.

For `O=C(O)/C=C\C(=O)O`, the Potency result in [1], in [6], in test [9], in test [11], in test [18] and in test [12] was “inactive” in each case. Further, the Potency entry in test [13] and in test [14] was “inactive” each time. The outcome in [7], in test [10], in test [17] and in [16] was inactive.

Take `Nc1ccn([C@H]2CC[C@@H](CO)O2)c(=O)n1`: the Potency entry in test [1], in test [2], in [3], in [4], in test [6] and in test [8] was “inactive” each time. Further, the Potency entry in [9], in test [11], in [18], in test [12], in [13] and in test [14] was “inactive” in each case. The Potency entry in test [15] was “inactive”. Further, the call in [5], in [7], in test [10], in test [17] and in [16] was inactive.

Turning to `Cc1ccc(S(=O)(=O)NC(=O)NN2CCCCCC2)cc1`, the Potency result in test [2], in [3], in [4], in test [6], in [9] and in test [11] was “inactive” in each case. Further, the Potency result in test [18], in test [12], in [13], in test [14] and in test [15] was “inactive” in each case. Also, the result in test [5], in test [7], in test [10], in [17] and in [16] was inactive.

As for `O=C(O)c1[nH]n(-c2ccc(S(=O)(=O)O)cc2)c(=O)c1N=Nc1ccc(S(=O)(=O)O)cc1`, the Potency in test [2] was 48.7 µM (active) and 28.6 µM (active); in test [8], 27.4 µM (active) and 25.5 µM (active); in test [9], 30.7 µM (active) and 25.5 µM (active); in [11] it was “inactive and 57.1 µM (active)”; in test [12], 23.7 µM (active) and 54.6 µM (active) and 28.6 µM (active). The Potency entry in [4], in test [6], in test [13] and in test [15] was “inactive” throughout. Besides, the result in [5], in [7], in [10] and in [16] was inactive.

As for `Cc1ccc(O)cc1`, the Potency entry in test [2], in test [3], in [19], in test [6], in [9] and in [11] was “inactive” each time. Further, the Potency result in test [18], in test [12], in test [13] and in test [20] was “inactive” throughout. Moreover, the compound was called inactive in test [5], in [7], in [10], in test [17] and in test [16].

Regarding `CCCCC1C(=O)N(c2ccccc2)N(c2ccccc2)C1=O`, the Potency entry in [2], in test [3], in test [4], in test [6], in [9] and in [11] was “inactive” each time. Also, the Potency result in [18], in [12], in test [13], in test [14] and in test [15] was “inactive” each time. The result in test [5], in [7], in test [10], in [17] and in [16] was inactive.

For `OCCc1ccccc1`, the Potency entry in [2], in [3], in test [6], in test [9], in test [11] and in [12] was “inactive” in each case. Further, the Potency result in test [13] and in test [14] was “inactive” in each case. In addition, the compound was called inactive in test [5], in test [7], in test [10] and in test [16].

The record behind these values is PubChem BioAssay (Tox21).
